Format in all cases: functional
Experiment [1] deals with Plasmodium falciparum. Kind of experiment: GSK_TCMDC: Inhibition of Plasmodium falciparum 3D7 in whole red blood cells, using parasite LDH activity as an index of growth. Test compounds present at 2uM.
Experiment [2] concerns Plasmodium falciparum. The experiment is described as follows: GSK_TCMDC: Inhibition of Plasmodium falciparum Dd2 in whole red blood cells, using parasite LDH activity as an index of growth. Test compounds present at 2uM.
A further experiment deals with HepG2. The experiment is described as follows: GSK_TCMDC: Percent inhibition of human HepG2 cell line. Test compounds present at 10uM.

In general, Inhibition refers to the relative decrease from the control value, in per cent. Higher therefore signals a strong effect. `COc1ccc2nccc([C@@H](O)CN3CCC(NCc4cc5cccnc5[nH]4)CC3)c2n1.O=C(O)C(=O)O`: the Inhibition with Plasmodium falciparum [1] came to 90%; in the experiment on Plasmodium falciparum [2], 0%; with HepG2, 7%.
In the case of `Cl.N=C(N)c1ccc(Nc2nc(Nc3ccc(-c4ccccc4)cc3)ncc2[N+](=O)[O-])cc1`, the results for the Inhibition in the experiment with Plasmodium falciparum [1], with Plasmodium falciparum [2] and with HepG2 were 99%, 35% and 11%, respectively.
Turning to `COc1ccc2ncc(F)c(CCN3CCC[C@H](CNCc4ccc5c(n4)NC(=O)CS5)C3)c2n1.Cl`, the Inhibition with Plasmodium falciparum [1] is 96%; in the experiment with Plasmodium falciparum [2], 34%; with HepG2, 16%.
As for `COc1ccc(CNCc2ccc(-c3ccc(-c4nc5ccccc5[nH]4)cc3)cc2)cc1.O=C(O)C(F)(F)F`, the Inhibition in the experiment on Plasmodium falciparum [1] was found to be 100%; in the experiment with Plasmodium falciparum [2], 89%; with HepG2, 63%.
As for `CCOc1ccc(S(=O)(=O)N(C)c2ccc(OCC(=O)Nc3nccs3)cc2)cc1`, the Inhibition is listed as 95% with Plasmodium falciparum [1], 4% with Plasmodium falciparum [2] and 8% in the experiment with HepG2.
Taken in the same sequence, the figures for `O=C(NC1CCN(c2ccnc3cc(Cl)ccc23)C1)c1ccc(F)cc1F.O=C(O)C(F)(F)F` (stereo not given) were 100%, 100% and 31%.
Turning to `O=C(Nc1cccc(CN2CCCN(Cc3ncc[nH]3)CC2)c1)c1ccc(-c2ccccc2)cc1.O=C(O)C(F)(F)F`, the Inhibition in the experiment with Plasmodium falciparum [1] is reported as 100%; in the experiment with Plasmodium falciparum [2] it was 56%; in the experiment with HepG2 it was 23%.
For the compound `CC(C)N1CCC(NC(=O)N2CCCN(c3ncnc4cc(-c5ccccc5)sc34)CC2)CC1.O=C(O)C(F)(F)F`, the Inhibition with Plasmodium falciparum [1] is recorded as 87%; in the experiment with Plasmodium falciparum [2], 11%; in the experiment with HepG2 it was 31%.
In the case of `CCCCCCOc1ccc(C(=O)NCCC2CCN(CCCCCNC(=O)C=Cc3ccc(Cl)c(Cl)c3)CC2)cc1`, the Inhibition amounted to 99% with Plasmodium falciparum [1], 10% in the experiment on Plasmodium falciparum [2] and 13% in the experiment on HepG2.
As to `COc1ccc2nccc(N3CCC(CCNCc4ccc5c(n4)NC(=O)CO5)CC3)c2c1.Cl`, the figures for the Inhibition in the experiment with Plasmodium falciparum [1], with Plasmodium falciparum [2] and in the experiment with HepG2 were 100%, 50% and 22%, respectively.
For `Cc1cccc(CNc2nc(C)cc(N[C@@H](Cc3ccccc3)C(=O)NCCOc3ccccc3)n2)c1.O=C(O)C(F)(F)F`, the figures for the Inhibition in the experiment on Plasmodium falciparum [1], in the experiment with Plasmodium falciparum [2] and in the experiment on HepG2 were 93%, 54% and 28%, respectively.
On to `O=C(Nc1cccc(-c2nc3ccccc3[nH]2)c1)c1ccc(-c2cccc([N+](=O)[O-])c2)o1`, for which the Inhibition amounted to 93% in the experiment on Plasmodium falciparum [1], 28% in the experiment with Plasmodium falciparum [2] and 22% with HepG2.
`CCc1cn2c3c(cc(C(=O)N[C@@H](Cc4ccccc4)[C@H](O)CNCC(C)C)cc13)N(C)S(=O)(=O)CC2`: the Inhibition in the experiment on Plasmodium falciparum [1] is listed as 98%; with Plasmodium falciparum [2] it was 99%; with HepG2, 0%.
Taken in the same sequence, the figures for `NC(=O)CCC(NC(=O)CNC(=O)Nc1cccc(C(F)(F)F)c1)C(=O)O` (stereo not given) were 97%, 93% and 1%.
Take `CCCC[C@@H](C(=O)NCCc1ccc(Cl)cc1)N1C(=O)CCC1C(=O)Nc1ccc(Cl)c(Cl)c1` (stereo not given in full): the values for the Inhibition in the experiment with Plasmodium falciparum [1], with Plasmodium falciparum [2] and with HepG2 were 95%, 2% and 4%, respectively.
For `COC(=O)c1cccc(CNCc2ccc(-c3cccc(-c4nc5cc(C(F)(F)F)ccc5[nH]4)c3)cc2)c1.O=C(O)C(F)(F)F`, in that order: 100%, 97% and 5%.
Take `CCN(CCCN1CCCCC1)c1cc(C)nc(Nc2ccc(Oc3ccccc3)cc2)n1.O=C(O)C(F)(F)F`: the Inhibition in the experiment with Plasmodium falciparum [1] is listed as 100%; in the experiment on Plasmodium falciparum [2], 99%; with HepG2, 50%.
As for `Cc1ccc(Cc2c(C)nc3nc(N)nc(N)c3c2C)cc1.Cl`, the results for the Inhibition in the experiment on Plasmodium falciparum [1], with Plasmodium falciparum [2] and in the experiment with HepG2 were 93%, 1% and 60%, respectively.
Turning to `CN(C)CCCNc1ncnc2c1[nH]c1ccc(Br)cc12`, the Inhibition in the experiment with Plasmodium falciparum [1] came out at 100%; with Plasmodium falciparum [2], 19%; in the experiment on HepG2 it was 3%.
With `COc1ccc2nccc([C@@H](O)CN3CCC(NCc4cc5cccc6c5n(c4=O)CCC6)CC3)c2c1.O=C(O)C(=O)O`, the Inhibition stood at 98% in the experiment on Plasmodium falciparum [1], 97% in the experiment with Plasmodium falciparum [2] and 33% with HepG2.
Taken in the same sequence, the figures for `CC(C)C[C@@H](C(=O)N[C@@H](CCCCNC(=O)OCc1ccccc1)C(=O)Nc1nccs1)[C@H](C)N(O)C=O` were 99%, 98% and 0%.
As for `Cc1cccc2nc(-c3ccc(-c4ccc(NC(=O)NCc5cccc(F)c5)cc4)cc3)[nH]c12`, the Inhibition with Plasmodium falciparum [1] turned out to be 97%; in the experiment on Plasmodium falciparum [2], 12%; in the experiment with HepG2, 46%.
Turning to `Br.CC1(C)NC(=N)NC(=N)N1OCC=Cc1ccccc1`, the Inhibition in the experiment on Plasmodium falciparum [1] is 94%; in the experiment with Plasmodium falciparum [2], 96%; in the experiment on HepG2, 62%.
As for `CN1CCN(CCCN(Cc2ccc(-c3cccc(CNCc4ccc5c(c4)OCO5)c3)cc2)C(=O)NC2CCCCC2)CC1.O=C(O)C(F)(F)F`, the Inhibition in the experiment with Plasmodium falciparum [1] is given as 95%; with Plasmodium falciparum [2], 92%; in the experiment with HepG2, 31%.
`COc1ccc2nccc([C@@H](O)CN3CCC(NCC(=O)Nc4cc(F)cc(F)c4)CC3)c2n1.O=C(O)C(=O)O`: the Inhibition in the experiment on Plasmodium falciparum [1] is reported as 89%; in the experiment on Plasmodium falciparum [2], 28%; with HepG2, 18%.
As for `CCCc1ccc(NC(=O)c2cccc(CN3CCCN(Cc4cccc(C#N)c4)CC3)c2)cc1.O=C(O)C(F)(F)F`, the Inhibition in the experiment with Plasmodium falciparum [1] was 85%; in the experiment on Plasmodium falciparum [2] it was 0%; in the experiment with HepG2, 20%.
Take `CCOC(=O)CN1Cc2cc(NCc3ccc4ccc5nc(C)[nH]c(=O)c5c4c3)ccc2C1=O`: the Inhibition in the experiment with Plasmodium falciparum [1] is on record as 84%; in the experiment with Plasmodium falciparum [2] it was 91%; in the experiment with HepG2, 40%.
Taken in the same sequence, the figures for `COc1ccc(C2C(C(=O)OC3CCCC3)=C(C)NC3=C2C(=O)CCC3)cc1Br` (stereo not given) were 94%, 77% and 0%.
On to `COc1ccc(CNC2Cc3ccccc3C2)cc1-c1ccc(S(=O)(=O)NCCN2CCCC2)cc1.O=C(O)C(F)(F)F`, for which the Inhibition is recorded as 100% with Plasmodium falciparum [1], 61% with Plasmodium falciparum [2] and 40% in the experiment on HepG2.
In the case of `COc1cc(C(=O)NC2CCc3ccccc32)cc(Cl)c1OC` (stereo not given), the figures for the Inhibition in the experiment with Plasmodium falciparum [1], in the experiment on Plasmodium falciparum [2] and in the experiment with HepG2 were 85%, 60% and 12%, respectively.
